Compounds without any hit were thinned out: in the full panel of roughly 83,000, 20% have a hit.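 Plates (96-well) were seeded with cells, treated with compound at one concentration, and incubated for 48 hours before percent growth was determined.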 The source made the active and inactive calls. How the source made its calls: active means growth percent below 10; inactive means the rest.
tested on: NCI-H460 lung; assay: NCI-60 one-dose screen, 48 h (100 = growth as untreated, 0 = no growth, -100 = all killed); details: 10 µM

Structure (SMILES)	growth
O=C(/C=C/c1ccco1)c1nc2ccccc2n1Cc1ccc(Br)cc1	32.4% (inactive)
O=C(/C=C/c1ccco1)c1nc2ccccc2n1Cc1ccc(F)cc1	70.9% (inactive)
COc1cc2cc(C(=O)N3C[C@@H](CCl)c4c3cc(OC(=O)N3CCN(C)[C@@H]5CSSC[C@@H]53)c3ccccc43)[nH]c2c(OC)c1OC	-13.4% (active)
C#CC[Se]C(=O)c1ccc2n[se]nc2c1	63.9% (inactive)
O=C(/C=C/c1ccc(Cl)cc1Cl)c1nc2ccccc2n1Cc1ccc(F)cc1	43.8% (inactive)
O=C(/C=C/c1ccc(Cl)cc1)c1nc2ccccc2n1Cc1ccc(Br)cc1	58.1% (inactive)
CCOP(=O)(OCC)C(NC(C)=O)C(=O)SCCN (centres undefined)	121% (inactive)
COc1cc2cc(C(=O)N3C[C@@H](CCl)c4c3cc(OC(=O)N3CCN(C)[C@@H]5CSSC[C@H]53)c3ccccc43)[nH]c2c(OC)c1OC	-68.9% (active)
COc1ccc2cc([C@H](C)C(=O)[Se]CCC#N)ccc2c1	-27.2% (active)
CC12OOC(C)(OO1)C2CCC(=O)OCCNc1ccnc2cc(Cl)ccc12 (centres undefined)	45.2% (inactive)
CC(C)N=C([Se])NC(=O)c1cccs1	0.572% (active)
Cc1ccc2[nH]c(=S)n(-c3ccc(F)cc3)c(=O)c2c1	106% (inactive)
CCOC(=O)C1=C(Nc2ccccc2)C(=O)OC12C(=O)Nc1ccccc12 (centres undefined)	108% (inactive)
CC12CCC3(CCC(=O)NCCCNc4ccnc5cc(Cl)ccc45)[C@@](C)(OO[C@]3(C)O1)O2	7.06% (active)
CC[C@]12C=CCN3CC[C@@]4(c5ccc(OC)cc5N(C)[C@H]4[C@@](O)(C(=O)OC)[C@@H]1OC(=O)CCCC[P+](C1CCCCC1)(C1CCCCC1)C1CCCCC1)[C@@H]32	5.27% (active)
CC(=O)Oc1ccccc1C(=O)[Se]C(=NC(C)C)NC(C)C	-70.2% (active)
COCCOCCOCCOc1ccc(-n2cc(CCCN(CCNc3ccnc4cc(Cl)ccc34)C(=O)CCC(=O)O[C@@H]3O[C@@H]4OC5(C)CC[C@H]6[C@H](C)CC[C@@H]([C@H]3C)[C@@]46OO5)nn2)cc1	52% (inactive)
C[C@H]1[C@@H](CC(=O)N[C@@H](Cc2coc3ccccc23)B(O)O)O[C@@H]2OC3(C)CC[C@H]4[C@H](C)CC[C@@H]1[C@@]24OO3	-28.2% (active)
COP(=O)(CC(F)(F)C(F)(F)F)OC	95.9% (inactive)
CC12OOC(C)(OO1)C2CCC(=O)NCCNc1ccnc2cc(Cl)ccc12 (centres undefined)	101% (inactive)

Structure (SMILES)	growth
CC[C@]12C=CCN3CC[C@@]4(c5ccc(OC)cc5N(C)[C@H]4[C@@](O)(C(=O)OC)[C@@H]1OC(=O)CCC[P+](c1ccc(C)cc1)(c1ccc(C)cc1)c1ccc(C)cc1)[C@@H]32	-85.2% (active)
CC(C)N=C([Se])NC(=O)c1ccccc1	-25.8% (active)
CC[C@]12C=CCN3CC[C@@]4(c5ccc(OC)cc5N(C)[C@H]4[C@@](O)(C(=O)OC)[C@@H]1OC(=O)CCC[P+](C1CCCCC1)(C1CCCCC1)C1CCCCC1)[C@@H]32	4.64% (active)
CC1=C(COCCOC(=O)c2ccc(S(=O)(=O)F)cc2)C2=C(C)C3(CC3)[C@@](C)(O)C(=O)C2=C1	2.07% (active)
CC[C@]12C=CCN3CC[C@@]4(c5ccc(OC)cc5N(C)[C@H]4[C@@](O)(C(=O)OC)[C@@H]1OC(=O)CCCC[P+](c1ccc(OC)cc1)(c1ccc(OC)cc1)c1ccc(OC)cc1)[C@@H]32	-87% (active)
CC1=C(CCC=NNC(N)=O)C2=C(C)C3(CC3)[C@@](C)(O)C(=O)C2=C1	-24.8% (active)
CC[C@@]12CC(C(=O)OC)=C3Nc4cc5c(cc4[C@@]34CCN(C[C@H]3O[C@H]31)[C@@H]24)[C@@H]1[C@H](O5)[C@@H](O)[C@@]2(CC)CC(C(=O)OC)=C3Nc4cc(OC)ccc4[C@@]34CCN1[C@@H]24	15.9% (inactive)
CCOP(=O)(CC(F)(F)C(F)(F)F)OCC	91.6% (inactive)
CC1=C2C(=C[C@@](C)(COP(=O)(Oc3ccccc3)Oc3ccccc3)[C@@H]2O)C(=O)[C@@](C)(O)C12CC2	-35.4% (active)
CC(=O)Oc1ccccc1C(=O)NC([Se])=NC1CCCCC1	6.6% (active)
C[C@H]1[C@H](OC(=O)CCC(=O)N(CCCc2cn(-c3ccc(CN4CCOCC4)cc3)nn2)CCNc2ccnc3cc(Cl)ccc23)O[C@@H]2OC3(C)CC[C@H]4[C@H](C)CC[C@@H]1[C@@]24OO3	7.93% (active)
O=C(/C=C/c1ccc(Cl)cc1)c1nc2ccccc2n1Cc1ccc(F)cc1	26.8% (inactive)
CC1=C(CCC=O)C2=C(C)C3(CC3)[C@@](C)(O)C(=O)C2=C1	-42.6% (active)
O=C(NC([Se])=NC1CCCCC1)c1ccc2c(c1)OCO2	10.6% (inactive)
C[C@H]1[C@H](OC(=O)CCC(=O)N(CCCc2cn(-c3ccc(C#N)cc3)nn2)CCNc2ccnc3cc(Cl)ccc23)O[C@@H]2OC3(C)CC[C@H]4[C@H](C)CC[C@@H]1[C@@]24OO3	58.2% (inactive)
C[C@H]1[C@@H](Oc2ccc(-c3cn(-c4ccnc5cc(Cl)ccc45)nn3)cc2)O[C@@H]2OC3(C)CC[C@H]4[C@H](C)CC[C@@H]1[C@@]24OO3	25.3% (inactive)
COc1ccc(/C=C/C(=O)c2nc3ccccc3n2Cc2ccc(Br)cc2)cc1	57.8% (inactive)
COC(=O)CCn1c(-c2ccc(-n3cc(-c4ccc(O[C@H]5O[C@@H]6OC7(C)CC[C@H]8[C@H](C)CC[C@@H]([C@H]5C)[C@@]68OO7)cc4)nn3)cc2)nc2ccccc21	11.4% (inactive)
C[C@H]1[C@H](OC(=O)CCC(=O)N(CCCc2cn(-c3ccc([N+](=O)[O-])cc3)nn2)CCNc2ccnc3cc(Cl)ccc23)O[C@@H]2OC3(C)CC[C@H]4[C@H](C)CC[C@@H]1[C@@]24OO3	53.5% (inactive)

From PubChem BioAssay (NCI)
